Laboratory results from PubChem BioAssay (EPA / NIEHS).
The source made the active and inactive calls. Rule for the calls: active = hit-call score of the fitted dose curve at least 0.9, where 1 is the maximum; inactive = score below 0.9.

Assays:
[1] = ATG_CRE_CIS: Attagene CIS-FACTORIAL HepG2 Assay for human cAMP Responsive Element (CRE) binding protein 3 (AID 2282926); conditions: HepG2 CRE cis-reporter, Attagene multiplexed mRNA; actives raise or lower the signal
How it was run: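 Multiplexed transcription-unit reporters transfected into HepG2; 24 h dosing; RT-PCR/capillary electrophoresis fluorescence read-out; bidirectional fit vs DMSO.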

[2] = molecular target: CCAAT/enhancer-binding protein beta (Homo sapiens) (UniProt P17676); experiment: ATG_C_EBP_CIS: Attagene CIS-FACTORIAL HepG2 Assay for human CCAAT/Enhancer Binding Protein (C/EBP) beta (AID 2282927); conditions: HepG2 Attagene cis-factorial transcription factor reporter; actives raise or lower the signal
Sequence of CCAAT/enhancer-binding protein beta (Homo sapiens) (P17676 whole entry, looked up): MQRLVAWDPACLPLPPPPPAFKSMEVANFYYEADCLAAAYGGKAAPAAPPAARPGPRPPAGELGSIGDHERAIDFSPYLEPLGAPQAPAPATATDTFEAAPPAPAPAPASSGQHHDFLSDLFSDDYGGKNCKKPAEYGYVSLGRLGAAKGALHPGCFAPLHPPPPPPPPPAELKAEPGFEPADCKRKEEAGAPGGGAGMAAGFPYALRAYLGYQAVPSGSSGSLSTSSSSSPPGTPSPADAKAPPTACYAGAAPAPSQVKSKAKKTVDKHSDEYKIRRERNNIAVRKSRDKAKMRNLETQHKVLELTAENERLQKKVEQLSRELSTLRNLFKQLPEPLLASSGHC
How it was run: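 Following a 24 h incubation with test chemical, transfected HepG2 cells yielded RNA whose reporter transcripts were quantified by RT-PCR and fluorescent capillary electrophoresis, with DMSO serving as baseline for bidirectional fitting.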

[3] = ATG_CMV_CIS: Attagene CIS-FACTORIAL HepG2 Assay for human CMV (Internal Marker) (AID 2282928); conditions: HepG2 CMV promoter reporter, transcription factor profiling; actives raise or lower the signal;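 note: endpoint acts as a background internal control marker rather than a target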
How it was run: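 CMV internal-marker background readout in transiently transfected HepG2 cells bearing cis-regulated reporter units. Reporter mRNA is measured 24 h after dosing by RT-PCR and capillary electrophoresis, with bidirectional fitting against DMSO.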

[4] = ATG_DR4_LXR_CIS: Attagene CIS-FACTORIAL HepG2 Assay for human Liver X Receptor (LXR), DR4 submotif (AID 2282929); conditions: HepG2 Attagene DR4 cis-reporter, mRNA transcription; actives raise or lower the signal
How it was run: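 Transiently transfected HepG2 liver cells; cis-regulated reporters; 24 h dosing. RT-PCR plus CE read-out of reporter mRNA. DMSO baseline, bidirectional curve fitting.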

[5] = molecular target: Aryl hydrocarbon receptor (Homo sapiens) (UniProt P35869); experiment: ATG_Ahr_CIS: Attagene CIS-FACTORIAL HepG2 Assay for human Aryl Hydrocarbon Receptor (Ahr) (AID 2282930); conditions: HepG2 AhR cis-factorial reporter transcription; actives raise or lower the signal
Sequence of Aryl hydrocarbon receptor (Homo sapiens) (P35869 whole entry, looked up): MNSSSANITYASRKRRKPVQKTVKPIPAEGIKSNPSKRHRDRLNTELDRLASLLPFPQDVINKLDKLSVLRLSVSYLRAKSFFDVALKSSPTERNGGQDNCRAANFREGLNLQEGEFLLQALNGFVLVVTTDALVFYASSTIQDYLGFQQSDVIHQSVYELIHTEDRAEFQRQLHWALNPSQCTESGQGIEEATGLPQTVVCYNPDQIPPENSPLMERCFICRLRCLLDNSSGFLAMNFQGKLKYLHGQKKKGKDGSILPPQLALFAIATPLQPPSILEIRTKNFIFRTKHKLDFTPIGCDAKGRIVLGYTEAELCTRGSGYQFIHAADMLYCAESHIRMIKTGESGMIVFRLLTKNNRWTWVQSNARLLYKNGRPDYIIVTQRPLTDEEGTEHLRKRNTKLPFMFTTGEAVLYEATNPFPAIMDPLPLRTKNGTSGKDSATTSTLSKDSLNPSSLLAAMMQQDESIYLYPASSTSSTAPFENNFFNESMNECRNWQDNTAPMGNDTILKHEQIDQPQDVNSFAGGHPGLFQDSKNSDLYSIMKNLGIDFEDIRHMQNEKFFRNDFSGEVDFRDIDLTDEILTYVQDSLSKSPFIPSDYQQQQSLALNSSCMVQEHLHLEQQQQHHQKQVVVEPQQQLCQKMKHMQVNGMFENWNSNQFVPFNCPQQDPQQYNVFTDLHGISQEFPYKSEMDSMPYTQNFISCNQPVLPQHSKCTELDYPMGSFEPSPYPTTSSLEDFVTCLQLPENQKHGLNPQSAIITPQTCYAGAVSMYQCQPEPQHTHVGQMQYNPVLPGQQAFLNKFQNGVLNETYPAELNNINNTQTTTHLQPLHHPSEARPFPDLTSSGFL
How it was run: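 Values derive from bidirectional fitting against DMSO negative control. Underlying signal: cis-element reporter mRNA in transiently transfected HepG2, harvested 24 h post-dose and measured by RT-PCR plus capillary electrophoresis.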

[6] = ATG_AP_1_CIS: Attagene CIS-FACTORIAL HepG2 Assay for human Activator Protein 1 (AP-1) (AID 2282931); conditions: HepG2 Attagene cis-factorial AP-1 reporter mRNA; actives raise or lower the signal
How it was run: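 We transfected HepG2 cells transiently with a set of cis-regulated reporter transcription units, dosed them for 24 h, and quantified reporter mRNA via RT-PCR and capillary electrophoresis, scoring gain or loss of signal relative to DMSO.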

[7] = ATG_BRE_CIS: Attagene CIS-FACTORIAL HepG2 Assay for human Bone Morphogenetic Protein (BMP) Response Element (BRE) (AID 2282933); conditions: HepG2 BMP response element reporter, Attagene transcription factor profiling; actives raise or lower the signal
How it was run: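 Read-out: reporter mRNA induction quantified by RT-PCR and capillary electrophoresis after 24 h chemical exposure of transfected HepG2 cells. Endogenous factor activity on the BMP response element; gain or loss fitted against DMSO baseline.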

[8] = molecular target: Retinoic acid receptor alpha (Homo sapiens) (UniProt P10276); experiment: ATG_DR5_RAR_CIS: Attagene CIS-FACTORIAL HepG2 Assay for human Retinoic Acid Receptor Alpha (RARE), DR5 submotif (AID 2282934); conditions: HepG2 Attagene cis-factorial RARE DR5 reporter, mRNA; actives raise or lower the signal;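 for AC50: reporter responds to endogenous RAR alpha beta and gamma in HepG2 not RARA alone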
Sequence of Retinoic acid receptor alpha (Homo sapiens) (P10276 whole entry, looked up): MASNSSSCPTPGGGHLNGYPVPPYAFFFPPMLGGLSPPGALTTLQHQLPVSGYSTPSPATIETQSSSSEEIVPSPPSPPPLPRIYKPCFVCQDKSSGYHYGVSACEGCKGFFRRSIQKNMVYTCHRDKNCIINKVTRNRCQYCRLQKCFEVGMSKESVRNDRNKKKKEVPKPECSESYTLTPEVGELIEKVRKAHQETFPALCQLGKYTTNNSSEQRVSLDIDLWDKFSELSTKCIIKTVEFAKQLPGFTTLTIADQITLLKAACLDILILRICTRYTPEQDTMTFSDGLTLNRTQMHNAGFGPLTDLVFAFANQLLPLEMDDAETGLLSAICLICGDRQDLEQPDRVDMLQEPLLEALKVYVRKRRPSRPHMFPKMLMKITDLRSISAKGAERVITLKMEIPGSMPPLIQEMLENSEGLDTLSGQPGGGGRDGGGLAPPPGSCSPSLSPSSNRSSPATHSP
How it was run: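 Endpoint fitted in both directions relative to DMSO as negative control. It reflects DR5 cis-element reporter mRNA induction in transiently transfected HepG2 cells, measured 24 h after dosing through RT-PCR and fluorescent capillary electrophoresis.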

[9] = molecular target: Transcription factor E2F1 (Homo sapiens) (UniProt Q01094); experiment: ATG_E2F_CIS: Attagene CIS-FACTORIAL HepG2 Assay for human E2F Transcription Factor 1 (AID 2282935); conditions: HepG2 Attagene cis-reporter, E2F reporter RNA transcripts; actives raise or lower the signal
Sequence of Transcription factor E2F1 (Homo sapiens) (Q01094 whole entry, looked up): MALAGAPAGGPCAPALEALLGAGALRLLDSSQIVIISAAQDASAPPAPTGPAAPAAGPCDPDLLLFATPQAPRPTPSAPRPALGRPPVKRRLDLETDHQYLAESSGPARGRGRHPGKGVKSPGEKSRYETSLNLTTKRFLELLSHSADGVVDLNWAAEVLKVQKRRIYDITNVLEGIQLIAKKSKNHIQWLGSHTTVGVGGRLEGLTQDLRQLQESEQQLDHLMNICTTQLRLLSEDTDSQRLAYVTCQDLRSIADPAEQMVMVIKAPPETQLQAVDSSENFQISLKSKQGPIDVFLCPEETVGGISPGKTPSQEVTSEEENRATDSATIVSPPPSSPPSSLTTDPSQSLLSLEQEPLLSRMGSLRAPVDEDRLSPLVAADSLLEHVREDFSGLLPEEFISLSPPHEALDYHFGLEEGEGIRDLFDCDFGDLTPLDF
How it was run: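 HepG2 cells transiently transfected with multiplexed cis-element reporter units, dosed for 24 h. Reporter mRNA measured by RT-PCR, 6-FAM primer-extension labeling, HpaI digestion and capillary electrophoresis; bidirectional fit versus DMSO baseline.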

[10] = ATG_AP_2_CIS: Attagene CIS-FACTORIAL HepG2 Assay for human Activator Protein 2 (AP-2) (AID 2282932); conditions: HepG2 AP-2 cis-reporter, Attagene transcription factor profiling; actives raise or lower the signal
How it was run: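 HepG2 cells were transiently transfected with multiple cis-promoter reporter transcription units and dosed for 24 h. Reporter mRNA was measured by RT-PCR with capillary electrophoresis fluorescence; bidirectional fits relative to DMSO baseline.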

Measured: AC50

CC(C)OC(=O)Nc1ccccc1
not listed: [10]
inactive: all other assays above

CCCCP(CCCC)CCCC
not listed: [7] | [8]
inactive: all other assays above

CC(Br)C(=O)O (stereo unspecified)
not listed: [7] | [10]
inactive: all other assays above

C=CCc1ccc(OC)cc1
not listed: [8] | [10]
inactive: all other assays above

CCCCC(CC)CO[N+](=O)[O-] (stereo unspecified)
active: [8] 99.5 µM
not listed: [10]
inactive: all other assays above

CC(=O)C=C(C)C
not listed: [7]
inactive: all other assays above

C=C(C)C#N
not listed: [7]
inactive: all other assays above

O=C(CCl)CCl
active: [1] 24.7 µM | [3] 54 µM | [4] 23.3 µM
inactive: [2] | [5] | [6] | [9]

O=C(OC1CCCCC1)c1ccccc1C(=O)OC1CCCCC1
active: [3] 74.7 µM | [4] 13.7 µM | [5] 17.4 µM | [6] 38.1 µM | [9] 187 µM
inactive: [1] | [2] | [10] | [8]

C=CC#N
not listed: [10]
inactive: all other assays above

C[C@H]1CCCC(=O)CCC/C=C/c2cc(O)cc(O)c2C(=O)O1
active: [3] 31.1 µM | [5] 22.5 µM | [7] 64.5 µM
not listed: [8] | [10]
inactive: all other assays above

COc1ccccc1OC
not listed: [5]
inactive: all other assays above

CCOC(=O)/C=C(C)/C=C/C[C@@H](C)CCCC(C)C
active: [1] 23.5 µM | [2] 179 µM | [3] 132 µM | [4] 53.5 µM | [6] 100 µM | [10] 46.9 µM | [8] 33.4 µM | [9] 180 µM
inactive: [7]

CCN(CC)C(=O)Cl
not listed: [8] | [10]
inactive: all other assays above

CCC[CH2][Sn]([CH2]CCC)([CH2]CCC)[O]C(=O)c1ccccc1
active: [2] 0.0581 µM
not listed: [7] | [8] | [10]
inactive: all other assays above

N#CN=C(N)N
not listed: [7] | [10]
inactive: all other assays above

CC(=[OH+])/C=C(/C)[O-].CC(=[OH+])/C=C(/C)[O-].CC(=[OH+])/C=C(/C)[O-].[Al]
not listed: [7] | [8]
inactive: all other assays above

Nc1ccc(-c2ccc(N)c(Cl)c2)cc1Cl
active: [3] 2.15 µM | [5] 6.23 µM
inactive: [1] | [2] | [4] | [6] | [9]

O=P(O)(O)CN(CP(=O)(O)O)CP(=O)(O)O
not listed: [10]
inactive: all other assays above

COP(=S)(OC)Oc1c(Cl)cc(C)cc1Cl
not listed: [10]
inactive: all other assays above

O=[N+]([O-])c1ccc(O)c([N+](=O)[O-])c1
not listed: [10]
inactive: all other assays above

COC(=O)Cc1ccccc1
not listed: [7] | [10]
inactive: all other assays above

O=C(Cl)c1ccc(Cl)cc1
not listed: [10]
inactive: all other assays above

CCc1ccccc1C
not listed: [10]
inactive: all other assays above

N#Cc1ccccn1
not listed: [1]
inactive: all other assays above

CCSC(C)CC1CC(=O)C(C(CC)=NOC/C=C/Cl)=C(O)C1 (stereo unspecified)
active: [5] 28.4 µM
not listed: [1]
inactive: all other assays above

Cc1ccc(N)cc1Cl
not listed: [5]
inactive: all other assays above

c1cc[c]([Hg][c]2ccccc2)cc1
active: [2] 21.3 µM
not listed: [1] | [7] | [10]
inactive: all other assays above
